Screening results deposited in PubChem BioAssay by Sanford-Burnham Center for Chemical Genomics.
A selection: hits, their analogues and other compounds. The true share with any hit is near 6.3%.
MPTP block: permeability transition pore inhibition. isolated mouse mitochondria, Ca2+ swelling absorbance, 30 min. inhibition, % at 10 µM. 360,000 compounds, 1.4% hits;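 active = inhibition of 50% or more, scaled per plate between neutral and stimulator controls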;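 also: 0% = DMSO wells given calcium and 100% = 1 mM EGTA wells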
TIM10 inh: TIM10 yeast growth inhibition; AID 463195; S. cerevisiae TIM10 strain growth, BacTiter-Glo luminescence, 24 h; 330,000 compounds, 1.4% hits; inhibition, % at 10 µM;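 active = inhibition of 40% or more at the single tested concentration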;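 also: wild-type TIM10 isogenic control strain grown at permissive 25 °C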
Mdm2-MdmX inh: inhibitors of human Mdm2/MdmX interaction | SaOS-2 split-luciferase Mdm2/MdmX complementation, luminescence | inhibition, % at 8 µM | 330,000 compounds, 3% hits;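 active = inhibition of at least 50% at 8 µM in the primary screen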
Target sequence (O15151 whole entry, looked up): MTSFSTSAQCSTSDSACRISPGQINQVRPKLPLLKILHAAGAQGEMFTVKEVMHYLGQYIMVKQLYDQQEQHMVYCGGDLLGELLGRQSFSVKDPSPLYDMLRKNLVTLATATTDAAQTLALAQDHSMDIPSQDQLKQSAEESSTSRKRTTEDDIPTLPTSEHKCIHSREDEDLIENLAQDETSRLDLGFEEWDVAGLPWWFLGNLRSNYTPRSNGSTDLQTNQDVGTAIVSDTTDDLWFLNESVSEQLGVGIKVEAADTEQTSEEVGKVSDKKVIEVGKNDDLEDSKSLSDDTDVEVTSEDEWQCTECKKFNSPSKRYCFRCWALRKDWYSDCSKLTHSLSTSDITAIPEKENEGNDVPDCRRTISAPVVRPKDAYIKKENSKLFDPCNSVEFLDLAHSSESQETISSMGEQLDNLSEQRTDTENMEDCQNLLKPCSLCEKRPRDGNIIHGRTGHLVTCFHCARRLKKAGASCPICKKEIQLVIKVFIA
Target sequence (Q00987 whole entry, looked up): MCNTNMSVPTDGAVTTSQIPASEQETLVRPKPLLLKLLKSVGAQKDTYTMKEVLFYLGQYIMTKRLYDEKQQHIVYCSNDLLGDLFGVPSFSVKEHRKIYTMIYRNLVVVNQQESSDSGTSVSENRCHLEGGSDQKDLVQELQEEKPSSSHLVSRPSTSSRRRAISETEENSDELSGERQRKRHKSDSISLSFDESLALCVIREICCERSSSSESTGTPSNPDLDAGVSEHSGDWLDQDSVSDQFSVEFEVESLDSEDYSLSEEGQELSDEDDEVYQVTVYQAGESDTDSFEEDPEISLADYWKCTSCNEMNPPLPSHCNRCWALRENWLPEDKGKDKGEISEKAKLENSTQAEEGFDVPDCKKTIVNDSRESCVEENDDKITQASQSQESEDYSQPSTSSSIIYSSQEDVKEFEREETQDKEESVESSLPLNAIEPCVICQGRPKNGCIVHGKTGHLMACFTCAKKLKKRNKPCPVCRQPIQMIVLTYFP
tim23-1 inh: inhibits growth of tim23-1 mutant yeast | 330,000 compounds, 1.3% hits | inhibition, % at 20 µM | AID 463212 | S. cerevisiae tim23-1 growth, BacTiter-Glo luminescence, 24 h;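 active = growth inhibition of the mutant yeast at or above 50%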;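 also: temperature-sensitive mutant grown at 25 °C; plate controls were DMSO-treated mutant yeast for no effect and medium wells lacking yeast for full effect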
tim10-1 inh: growth inhibitors of tim10-1 mutant yeast. inhibition, % at 20 µM. S. cerevisiae tim10-1 ts strain growth, BacTiter-Glo, 24 h. 330,000 compounds, 2.2% hits;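 active = inhibition of at least 40%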;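 also: mutant grown at 25 °C; 0% = DMSO wells with yeast and 100% = wells holding no yeast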
Mdm2-MdmX conf: confirmation of human Mdm2/MdmX interaction inhibitors | shares compounds with Mdm2-MdmX inh | Mdm2-MdmX binding, luminescent assay | inhibition, % at 8 µM | 10,000 compounds, 55% hits; in the data active = inhibition above about 40%
Full FLuc ctr: counter-screen for Mdm2/MdmX inhibitors: full-length luciferase. shares compounds with Mdm2-MdmX inh. SaOS-2 full-length luciferase counterscreen, luminescence. inhibition, % at 8 µM. 6,200 compounds, 77% hits;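 active = mean inhibition at 8 µM reaching about 37%, which flags the compound as non-specific, limit read from the data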;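 also: p53-null SaOS-2 cells with luciferase driven by a doxycycline-inducible promoter; compound on cells about two nights before reading with doxycycline added after day one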
* hit, by the source's call.

For O=C(CN1c2cccc3cccc(c23)S1(=O)=O)NCc1ccccc1Cl the results were MPTP block 0.
C[C@@H](NC(=O)[C@@H]1CCCN1C(=O)[C@@H]1CCCN1)c1ccccc1 was read as MPTP block -2.
Screening COc1cc(-c2nc3ccc(N4CCN(C)CC4)cc3[nH]2)cc(OC)c1OC returned MPTP block 0, TIM10 inh 2, Mdm2-MdmX inh 79*, tim23-1 inh -15, tim10-1 inh 5, Mdm2-MdmX conf 65* and Full FLuc ctr 73*.
Screening Cc1cc(Br)c(OCc2ccc(C(=O)N/N=C/c3ccc[nH]3)cc2)c(Br)c1 returned MPTP block 4, TIM10 inh 2, Mdm2-MdmX inh 98*, tim23-1 inh 6, tim10-1 inh 4, Mdm2-MdmX conf 94* and Full FLuc ctr 11.
Screening O=C(Cn1c2ccc(F)cc2c2nc3n(c(=O)c21)CCS3)Nc1ccccc1C(F)(F)F returned MPTP block -1, TIM10 inh 7, Mdm2-MdmX inh 15, tim23-1 inh 1 and tim10-1 inh 36.
Screening CCN1C(=O)c2cccc3c(S(=O)(=O)Nc4ncccc4C)ccc1c23 returned MPTP block 0, TIM10 inh 1, Mdm2-MdmX inh 51*, tim23-1 inh 10, tim10-1 inh 8 and Mdm2-MdmX conf 18.
For O=C(c1cc(C2CCCCN2S(=O)(=O)Cc2ccccc2)on1)N1CCOCC1 (centres undefined) the results were MPTP block 0.
O=C(NCc1cccnc1)c1cc(C2CCCCN2S(=O)(=O)Cc2ccccc2)on1 (centres undefined) was read as MPTP block 0.
COc1cc(Nc2ccc(C)cc2)c([N+](=O)[O-])nc1[N+](=O)[O-] was read as MPTP block 0, TIM10 inh 10, Mdm2-MdmX inh 53*, tim23-1 inh 17, tim10-1 inh 3, Mdm2-MdmX conf 42* and Full FLuc ctr 87*.
For Cc1cc2cc(CNC(=S)NCc3ccccc3)ccc2n1C the results were MPTP block 3, TIM10 inh 20, Mdm2-MdmX inh 9, tim23-1 inh 22 and tim10-1 inh 12.
For COc1cc(OC)cc(C(=O)NC(=S)Nc2cc3oc4ccccc4c3cc2OC)c1 the results were MPTP block 3, TIM10 inh 2, Mdm2-MdmX inh 72*, tim23-1 inh 0, tim10-1 inh 8 and Mdm2-MdmX conf 4.
`CCN(CC)CCNc1ncnc2c1sc1nc(N3CCOCC3)c3c(c12)CCCC3` gave MPTP block 2, TIM10 inh 24, Mdm2-MdmX inh 71*, tim23-1 inh 16, tim10-1 inh 9, Mdm2-MdmX conf 36 and Full FLuc ctr 65*.
For CC(=O)c1cccc(NC(=O)CSc2nc(C3CC3)nc3ccccc23)c1 the results were MPTP block -1, TIM10 inh 7, Mdm2-MdmX inh 36, tim23-1 inh 31 and tim10-1 inh 20.
Screening O=C(OCc1cc2ccccc2[nH]c1=O)c1ccc([N+](=O)[O-])cc1 returned MPTP block 2, TIM10 inh 6, Mdm2-MdmX inh 2, tim23-1 inh 4 and tim10-1 inh 15.
Screening Cc1cccc(NC(=O)c2cc3c([nH]c4ccccc43)c(C)n2)c1C returned MPTP block 4, TIM10 inh 3, Mdm2-MdmX inh 66*, tim23-1 inh 7, tim10-1 inh 15 and Mdm2-MdmX conf 3.
`O=C(CN1C(=O)/C(=C/c2ccc(F)cc2)SC1=S)N1CCN(CCc2ccccn2)CC1` gave MPTP block 2, TIM10 inh 19, Mdm2-MdmX inh 60*, tim23-1 inh 17, tim10-1 inh 33 and Mdm2-MdmX conf -11.
Screening O=C(CN1C(=O)CS/C1=C\c1nc(-c2ccc(Cl)cc2)cs1)Nc1cccnc1Cl returned MPTP block -1, TIM10 inh -30, Mdm2-MdmX inh 79*, tim23-1 inh -17, tim10-1 inh -39 and Mdm2-MdmX conf 19.
CSc1nc2ccccc2cc1/C=C(\C#N)c1cccc(Cl)c1 was read as MPTP block 3, TIM10 inh 2, Mdm2-MdmX inh 57*, tim23-1 inh 18, tim10-1 inh 9, Mdm2-MdmX conf 56* and Full FLuc ctr 58*.
`Cc1ccc(NC(=O)c2cccnc2)cc1C` gave MPTP block 2, TIM10 inh 0, Mdm2-MdmX inh -13, tim23-1 inh 10 and tim10-1 inh -9.
Nc1c(N(Cc2ccccc2)C(=O)COc2ccc([N+](=O)[O-])cc2)c(=O)[nH]c(=O)n1Cc1ccccc1 was read as MPTP block 1.
Screening Cc1cc(NC(=O)c2ccc(C#N)cc2)n(-c2ccccn2)n1 returned MPTP block 0, TIM10 inh 18, Mdm2-MdmX inh 63*, tim23-1 inh -9, tim10-1 inh 15 and Mdm2-MdmX conf -8.
For Cc1ccn2c(=O)c(C(=O)NC3CCCCC3C)c(O)nc2c1 (centres undefined) the results were MPTP block 0, TIM10 inh -62, Mdm2-MdmX inh 67*, tim23-1 inh -18, tim10-1 inh -26, Mdm2-MdmX conf 67* and Full FLuc ctr 68*.
Fc1cccc(F)c1/C=N/NC(=S)Nc1cccnc1 was read as MPTP block 0, TIM10 inh -1, Mdm2-MdmX inh 7, tim23-1 inh 7 and tim10-1 inh 25.
Screening NC(N)=NN=C1CCCCCCCCCCC1 returned MPTP block 4, TIM10 inh -9, Mdm2-MdmX inh 60*, tim23-1 inh -29, tim10-1 inh -7, Mdm2-MdmX conf 43* and Full FLuc ctr 58*.
Screening COc1ccc(-c2c(C#Cc3ccc(N(C)C)cc3)c3ccccc3n2C)cc1 returned MPTP block 2, TIM10 inh 7, Mdm2-MdmX inh 52*, tim23-1 inh 14, tim10-1 inh 7 and Mdm2-MdmX conf 9.
For Cc1cccc(NC(=O)c2nc[nH]c2C(=O)N[C@@H](CCCCNC(=O)OC(C)(C)C)C(=O)OC(C)(C)C)c1 the results were MPTP block 1, TIM10 inh 21, Mdm2-MdmX inh 61*, tim23-1 inh 18, tim10-1 inh 11 and Mdm2-MdmX conf 24.
`CCN(CC)CCN(C)C(=O)c1[nH]c(C(F)(F)F)nc1-c1ccccc1` gave MPTP block -1.
O=[N+]([O-])c1ccc(O)c(/C=N/n2c(CO)nc3ccccc32)c1 was read as MPTP block 11, TIM10 inh 33, Mdm2-MdmX inh 13, tim23-1 inh 23 and tim10-1 inh -4.
Cc1cc(C)cc(NC(=O)CCn2c(=O)c3cccn3c3ccccc32)c1 was read as MPTP block -3, TIM10 inh 15, Mdm2-MdmX inh 56*, tim23-1 inh 17, tim10-1 inh 38, Mdm2-MdmX conf 50* and Full FLuc ctr 52*.
CNC(=O)C[C@H]1C(=O)N(c2ccc(Br)cc2)C[C@@H]1C was read as MPTP block 0.
